Drawing on PubChem BioAssay (EPA / NIEHS), this text covers AC50 and outcome for 16 compounds.

The nature of assay [1]: BSK_CASM3C_SRB: Viability Assessment in the BioMAP Diversity Plus: CASM3C Assay (AID 2283050).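 Further: total protein by SRB staining as cytotoxicity measure in parallel cultures; cells exposed to compound for 24 h.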 Particulars: primary human coronary artery smooth muscle cells.
Read-out in assay [2]: Thrombomodulin, THBD (gene 7056)
The experiment in a line: BSK_CASM3C_Thrombomodulin: BioMAP Diversity Plus: CASM3C Assay for Thrombomodulin Biomarker Activity (AID 2283051).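 Further: thrombomodulin protein level measured by ELISA 24 h after dosing.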 Particulars: primary human coronary artery smooth muscle cells; actives raise or lower the signal.

Read-out in assay [3]: Tissue Factor, F3 (gene 2152)
In words: BSK_CASM3C_TissueFactor: BioMAP Diversity Plus: CASM3C Assay for Tissue Factor Biomarker Activity (AID 2283052).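 Further: cell surface tissue factor protein level read by ELISA.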 The settings on record: primary human coronary artery smooth muscle cells; actives raise or lower the signal.

Read-out in assay [4]: Interferon-gamma inducible Protein 10 (IP10), CXCL10 (gene 3627)
In words: BSK_hDFCGF_IP10: BioMAP Diversity Plus: hDFCGF Assay for Interferon-gamma inducible Protein 10 (IP10) Biomarker Activity (AID 2283053). The settings on record: primary human foreskin fibroblasts; actives raise or lower the signal. The gist of the method:
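ELISA read-out of IP-10 (CXCL10) from primary human skin fibroblasts, 24 h after compound addition. Gain or loss of signal versus DMSO baseline, bidirectional curve fitting.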

Read-out in assay [5]: Urokinase-type plasminogen activator receptor (uPAR), PLAUR (gene 5329)
The experiment in a line: BSK_CASM3C_uPAR: BioMAP Diversity Plus: CASM3C Assay for Urokinase-type plasminogen activator receptor (uPAR) Biomarker Activity (AID 2283054).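 Further: cell-surface uPAR protein level quantified by ELISA.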 The settings on record: primary human coronary artery smooth muscle cells; actives raise or lower the signal.

Read-out in assay [6]: Vascular cell adhesion molecule 1 (VCAM1), VCAM1 (gene 7412)
The experiment in a line: BSK_CASM3C_VCAM1: BioMAP Diversity Plus: CASM3C Assay for Vascular cell adhesion molecule 1 (VCAM1) Biomarker Activity (AID 2283055).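 Further: VCAM-1 protein level quantified by ELISA on the cells.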 The settings on record: primary human coronary artery smooth muscle cells; actives raise or lower the signal.

Read-out in assay [7]: Collagen III, COL3A1 (gene 1281)
The experiment in a line: BSK_hDFCGF_CollagenIII: BioMAP Diversity Plus: hDFCGF Assay for Collagen III Biomarker Activity (AID 2283056). The settings on record: primary human foreskin fibroblasts; actives raise or lower the signal. The method, boiled down:
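Human foreskin primary fibroblasts were exposed to test chemicals for 24 h, after which collagen III was quantified by ELISA. Activity was fitted bidirectionally against DMSO as negative control and baseline.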

Read-out in assay [8]: Epidermal growth factor receptor (EGFR), EGFR (gene 1956)
In words: BSK_hDFCGF_EGFR: BioMAP Diversity Plus: hDFCGF Assay for Epidermal growth factor receptor (EGFR) Biomarker Activity (AID 2283057). Particulars: primary human foreskin fibroblasts; actives raise or lower the signal. The gist of the method:
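ELISA readout of EGFR on human dermal fibroblasts (primary foreskin cells), 24 h post-dosing; bidirectional curve fit vs DMSO baseline, gain or loss of signal scored.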

Read-out in assay [9]: Interleukin-8 (IL8), CXCL8 (gene 3576)
The experiment in a line: BSK_hDFCGF_IL8: BioMAP Diversity Plus: hDFCGF Assay for Interleukin-8 (IL8) Biomarker Activity (AID 2283058). Particulars: primary human foreskin fibroblasts; actives raise or lower the signal. The gist of the method: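 hDFCGF human dermal fibroblasts; 24 h chemical exposure; IL-8 by ELISA; bidirectional curve fit vs DMSO baseline; gain or loss of signal scored.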

Assay [10] can be described thus: BSK_hDFCGF_Proliferation: Cell Proliferation Assessment in the BioMAP Diversity Plus: hDFCGF Assay (AID 2283059).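 Further: curves fitted for both rise and fall of signal versus DMSO baseline.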 The settings on record: primary human foreskin fibroblasts. The method, boiled down:
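Primary human foreskin fibroblasts, sub-confluent; […]; 10% TCA fix, 0.1% SRB stain, A560 total protein. Gain/loss fitted bidirectionally vs DMSO control.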

Values joined by “and” are separate entries in the source; they are usually repeats but may differ in a detail not shown here. Equal entries are not always repeated. A structure can be active in one record and inactive in another. Active and inactive are the calls of the source. How the source made its calls: active means hit-call score of the fitted dose curve at least 0.9, where 1 is the maximum; inactive means score below 0.9.

As a reminder, the AC50 is the concentration at which the activity in the assay is half-maximal. Regarding `OCC(F)(F)C(F)(F)C(F)(F)C(F)(F)C(F)(F)C(F)(F)C(F)(F)C(F)(F)CO`, the AC50 in assay [1] is 43.2 µM (active); in assay [4] it was 44.9 µM (active) and 44.5 µM (active); in assay [6], 40.9 µM (active); in assay [7], 30 µM (active) and 42.7 µM (active); in assay [8], 47.8 µM (active) and 48.7 µM (active); in assay [9], 48 µM (active). For the same compound, in [10], the AC50 was 39.8 µM (active) and 47.9 µM (active). The result in assay [1], in assay [2], in assay [3], in assay [5], in [6] and in assay [9] was inactive.

In the case of `C=C(C)C(=O)OCC(F)(F)C(F)(F)C(F)(F)C(F)F`, the result in [1], in assay [2], in assay [3], in [4], in assay [5] and in assay [6] was inactive. The outcome in assay [7], in assay [8], in [9] and in assay [10] was inactive.

With `O=C(O)C(F)(F)C(F)(F)C(F)(F)C(F)(F)C(F)(F)C(F)(F)C(F)F`, the outcome in assay [1], in assay [2], in assay [3], in [4], in assay [5] and in assay [6] was inactive. For the same compound, the outcome in [7], in assay [8], in [9] and in assay [10] was inactive. The AC50 in assay [4] is 8.52 µM (active); in assay [7], 30 µM (active); in assay [8], 30 µM (active) and 1.81 µM (active).

On to `CNS(=O)(=O)C(F)(F)C(F)(F)C(F)(F)C(F)(F)C(F)(F)C(F)(F)C(F)(F)C(F)(F)F`, for which the result in [1], in assay [2], in assay [3], in assay [4], in assay [5] and in [7] was inactive. Moreover, the outcome in assay [8], in assay [9] and in [10] was inactive. Besides, the AC50 in assay [4] was 1.99 µM (active); in assay [6] it was 8.2 µM (active) and 1.69 µM (active).

Take `OCC(O)CC(F)(F)C(F)(F)C(F)(F)C(F)(F)F` (centres undefined): the outcome in assay [1], in assay [2], in assay [3], in [4], in assay [5] and in assay [6] was inactive. The outcome in assay [7], in assay [8], in assay [9] and in assay [10] was inactive.

Take `C=CC(=O)OCCC(F)(F)C(F)(F)C(F)(F)C(F)(F)F`: the outcome in assay [1], in assay [2], in assay [3], in assay [5], in assay [7] and in [8] was inactive. For the same compound, the result in assay [9] and in [10] was inactive. The AC50 in assay [4] is 30 µM (active) and 21.3 µM (active); in assay [6], 30 µM (active); in assay [7] it was 21.9 µM (active); in [10], 7.58 µM (active).

On to `C[Si](Cl)(Cl)CCC(F)(F)C(F)(F)C(F)(F)C(F)(F)C(F)(F)C(F)(F)F`, for which the outcome in [1], in [2], in assay [3], in assay [4], in assay [5] and in [6] was inactive. Also, the result in assay [7], in [8] and in assay [9] was inactive. Further, the AC50 is 2.48 µM (active) in assay [4]; 0.332 µM (active) in assay [7]; 115 nM (active) and 2.85 µM (active) in assay [10].

Regarding `Cc1cc(C)c(O)c(C(C)(C)C)c1`, the AC50 is 27.2 µM (active) in assay [1]; 27.4 µM (active) in assay [3]; 35.9 µM (active) in assay [4]; 31.2 µM (active) in assay [5]; 29.5 µM (active) in assay [6]; 20 µM (active) in assay [7]. Also, the concentration at half-maximal activity (AC50) in assay [10] is 18.8 µM (active). Besides, the outcome in assay [2], in assay [8] and in assay [9] was inactive.

With `CN(C(=O)C(F)(F)C(F)(F)C(F)(F)F)[Si](C)(C)C`, the result in assay [1], in assay [2], in assay [3], in assay [4], in assay [5] and in assay [6] was inactive. The result in assay [7], in assay [8], in assay [9] and in [10] was inactive.

Take `O=C=NCc1cccc(CN=C=O)c1`: the result in [1], in assay [2], in assay [3], in assay [4], in [5] and in assay [6] was inactive. The outcome in assay [7], in assay [8], in [9] and in assay [10] was inactive.

With `C=CC(=O)OCC(F)(F)C(F)(F)C(F)(F)COC(=O)C=C`, the AC50 in assay [1] is 44.9 µM (active) and 28.3 µM (active); in assay [2], 7.48 µM (active) and 7.64 µM (active); in assay [3], 7.91 µM (active); in [4], 1.26 µM (active) and 1.32 µM (active); in [5], 48.3 µM (active) and 47.6 µM (active); in assay [6], 30 µM (active) and 25.8 µM (active). For the same compound, the AC50 in assay [7] is 5.04 µM (active) and 1.49 µM (active); in assay [9] it was 3.92 µM (active) and 4.38 µM (active); in assay [10], 111 nM (active) and 1.28 µM (active). The result in assay [3] and in assay [8] was inactive.

Regarding `C[C@]12CC[C@H]3C(=CCc4cc(O)ccc43)[C@@H]1CCC2=O`, the result in assay [1], in [2], in assay [3], in assay [4], in [5] and in assay [6] was inactive. For the same compound, the result in assay [7], in [8], in [9] and in assay [10] was inactive.

`CCOC(=O)CC(=O)C(F)(F)C(F)(F)F`: the result in assay [1], in [2], in assay [3], in [4], in assay [5] and in [6] was inactive. In addition, the result in [7], in assay [8], in assay [9] and in assay [10] was inactive.

Take `FC(F)(F)C(F)(F)C(F)(F)C(F)(F)C(F)(F)C(F)(F)C(F)(F)CCI`: the outcome in [1], in [2], in [3], in [4], in assay [5] and in assay [6] was inactive. The outcome in [7], in [8] and in assay [9] was inactive. For the same compound, the AC50 in assay [4] was 2.45 µM (active); in [7], 2.26 µM (active); in assay [10] it was 1.78 µM (active) and 1.25 µM (active).

As to `CO[Si](C)(CCC(F)(F)C(F)(F)C(F)(F)C(F)(F)C(F)(F)C(F)(F)F)OC`, the result in [1], in assay [2], in [3], in assay [4], in assay [5] and in [6] was inactive. Besides, the outcome in [7], in [8], in assay [9] and in [10] was inactive.

With `O=C1c2c(O)ccc(Nc3ccc(CCO)cc3)c2C(=O)c2c([N+](=O)[O-])ccc(O)c21`, the AC50 in assay [1] is 4.72 µM (active); in assay [2], 20 µM (active); in [4], 20 µM (active); in assay [7] it was 20 µM (active); in assay [10] it was 10.4 µM (active). The outcome in assay [3], in [5], in assay [6], in [8] and in [9] was inactive.
